Molecules are shown by their SMILES. Compounds without any hit were thinned out: in the full panel of roughly 83,000, 20% have a hit.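 Negative percent growth values reflect cell death: -40 means 40% of the cells present at the start died, and -100 means all died.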 A number with no mark means an inactive call. The source made the active and inactive calls. The calls were made as follows: active = growth percent below 10; inactive = the rest.

What all share (assay): NCI-60 one-dose screen, 48 h (100 = growth as untreated, 0 = no growth, -100 = all killed)
One test relates to HCT-15 colon. To be noted: 10 µM unless noted.
A further test concerns HT29 colon. To be noted: 10 µM unless noted.
The next test deals with SNB-75 CNS. To be noted: 10 µM unless noted.
The next test relates to SNB-19 CNS. To be noted: 10 µM unless noted.
The subject of a further test is U251 CNS. To be noted: 10 µM unless noted.
Another test has as its system PC-3 prostate. To be noted: 10 µM unless noted.
The next test has as its system SK-MEL-5 melanoma. To be noted: 10 µM unless noted.
In the next test the test system is UACC-62 melanoma. To be noted: 10 µM unless noted.
The subject of a further test is LOX IMVI melanoma. To be noted: 10 µM.
For another test, the system named is SK-MEL-28 melanoma. To be noted: 10 µM unless noted.
The test system of a further test is EKVX NSCLC. To be noted: 10 µM unless noted.
A further test has as its system SN12C renal. To be noted: 10 µM unless noted.
The test system of the next test is UO-31 renal. To be noted: 10 µM unless noted.
The next test has as its system TK-10 renal. To be noted: 10 µM unless noted.
A further test has as its system ACHN renal. To be noted: 10 µM unless noted.
In a further test the test system is CAKI-1 renal. To be noted: 10 µM unless noted.
The test system of a further test is A498 renal. To be noted: 10 µM unless noted.
The subject of another test is CCRF-CEM leukemia. To be noted: 10 µM unless noted.
A further test concerns MOLT-4 leukemia. To be noted: 10 µM unless noted.
The next test deals with SK-MEL-2 melanoma. To be noted: 10 µM unless noted.

Turning to `O=C(OC1CCCC1)c1ccccc1Cl`, the growth in the test on HCT-15 colon is 111%; in the test with HT29 colon, 105%; with SNB-75 CNS, 90.3%; in the test on SNB-19 CNS it was 105%; with U251 CNS, 101%; with PC-3 prostate it was 95.7%. The growth with SK-MEL-5 melanoma is 108%; in the test with UACC-62 melanoma it was 99.2%; in the test with LOX IMVI melanoma, 97%; with SK-MEL-28 melanoma it was 107%; with EKVX NSCLC, 111%; in the test on SN12C renal it was 108%. For the same molecule, the growth in the test with UO-31 renal was 93.2%; in the test with TK-10 renal, 100%; in the test with ACHN renal it was 104%; in the test with CAKI-1 renal, 101%; in the test on A498 renal, 86.6%; with CCRF-CEM leukemia, 107%. In addition, the growth in the test on MOLT-4 leukemia is 110%.
Consider `O=C(CCl)Nc1ccccc1SCc1cc(Cl)cc2c1OCOC2`, for which the growth in the test with HCT-15 colon was 88.5%; in the test with HT29 colon it was 82.5%; in the test on SNB-75 CNS, 73.9%; in the test with SNB-19 CNS, 99.5%; with U251 CNS, 88.9%; with PC-3 prostate, 82.2%. Moreover, the growth was 63.3% in the test on SK-MEL-5 melanoma; 81.2% in the test on UACC-62 melanoma; -76% (active) with LOX IMVI melanoma; 94% with SK-MEL-28 melanoma; 91.3% with SN12C renal; 75.7% in the test on UO-31 renal. Also, the growth is 126% in the test with TK-10 renal; 35% in the test with CAKI-1 renal; 103% with A498 renal; -27.5% (active) in the test on CCRF-CEM leukemia; 50.7% with MOLT-4 leukemia.
In the case of `O=C(O)Cc1ccc(Cl)cc1`, the growth in the test with HCT-15 colon was 112%; in the test on HT29 colon, 107%; with SNB-75 CNS it was 102%; with SNB-19 CNS, 108%; with U251 CNS it was 104%; with PC-3 prostate it was 85.7%. In addition, the growth with SK-MEL-5 melanoma was 114%; in the test with UACC-62 melanoma, 110%; with LOX IMVI melanoma, 103%; with SK-MEL-28 melanoma, 132%; with EKVX NSCLC it was 79.2%; in the test with SN12C renal it was 122%. The growth is 99.4% in the test on UO-31 renal; 107% with TK-10 renal; 103% with ACHN renal; 95.9% in the test on A498 renal; 132% with CCRF-CEM leukemia; 8.9% (active) with MOLT-4 leukemia.
With `CCOc1ccccc1NC(=O)CCl`, the growth in the test with HCT-15 colon is 85.9%; with HT29 colon, 89.3%; with SNB-75 CNS, 88.3%; in the test with SNB-19 CNS it was 101%; with U251 CNS, 29%; with PC-3 prostate, 83.5%. Also, the growth in the test on SK-MEL-5 melanoma is 71.2%; with UACC-62 melanoma, 83.7%; in the test with LOX IMVI melanoma it was 85.3%; with SK-MEL-28 melanoma, 87%; with EKVX NSCLC it was 111%; in the test on SN12C renal it was 94.5%. For the same molecule, the growth is 116% with UO-31 renal; 94.5% with TK-10 renal; 108% with ACHN renal; 95.6% with CAKI-1 renal; 113% with A498 renal; 63.5% in the test with CCRF-CEM leukemia. The growth with MOLT-4 leukemia was 70.2%.
Take `CC(=O)c1cccc(O)c1`: the growth with HCT-15 colon is 101%; in the test with HT29 colon it was 92.1%; with SNB-75 CNS, 91.4%; in the test on SNB-19 CNS, 108%; in the test with U251 CNS, 97.2%; with PC-3 prostate, 106%. Moreover, the growth is 100% in the test on SK-MEL-5 melanoma; 109% with UACC-62 melanoma; 94.6% with LOX IMVI melanoma; 109% in the test with SK-MEL-28 melanoma; 103% with SK-MEL-2 melanoma; 90.5% with UO-31 renal. The growth in the test with TK-10 renal is 90%; in the test on ACHN renal, 103%; in the test on CAKI-1 renal, 97.9%; in the test on A498 renal, 38.3%; in the test on CCRF-CEM leukemia, 106%; with MOLT-4 leukemia, 95.9%.
`CCCCCCCCNC(=O)C(C)C`: the growth in the test on HCT-15 colon is 106%; in the test on HT29 colon it was 95.5%; in the test with SNB-75 CNS it was 91.2%; with SNB-19 CNS it was 101%; in the test with U251 CNS, 101%; with PC-3 prostate, 94.9%. The growth with SK-MEL-5 melanoma is 103%; in the test with UACC-62 melanoma, 96%; in the test with LOX IMVI melanoma it was 98%; with SK-MEL-28 melanoma it was 101%; in the test with EKVX NSCLC, 99.9%; with SN12C renal it was 95.8%. The growth is 99.1% in the test on UO-31 renal; 98.5% with TK-10 renal; 108% with ACHN renal; 99.1% in the test on CAKI-1 renal; 81.5% in the test with A498 renal; 102% in the test on CCRF-CEM leukemia. The growth with MOLT-4 leukemia is 107%.
As for `Cc1c(-c2ccc(C3CCCCC3)cc2)nc2ccc(F)cc2c1C(=O)O`, the growth was 25.1% with HCT-15 colon; 31.6% with HT29 colon; 62.7% with SNB-75 CNS; 61.7% in the test with SNB-19 CNS; 44.2% in the test on U251 CNS; 44.9% in the test on PC-3 prostate. The growth is 32.9% with SK-MEL-5 melanoma; 43.3% in the test on UACC-62 melanoma; 8.7% (active) in the test with LOX IMVI melanoma; 60.8% with SK-MEL-28 melanoma; 45.2% in the test with SN12C renal; 34.3% in the test with UO-31 renal. The growth in the test on TK-10 renal is 74.7%; with ACHN renal it was 43%; in the test with CAKI-1 renal, -2.23% (active); in the test with A498 renal it was 89.7%; in the test on CCRF-CEM leukemia it was 35.7%; in the test with MOLT-4 leukemia, 15.2%.

The record behind these values is PubChem BioAssay (NCI).
